Measured values published in PubChem BioAssay.
Activity calls are given as the source filed them.

Legend:
[1] = E. coli DRC41 culture turbidity changes, primary screen, E. coli filamentation inducer project, strain DRC41, OD650, 48 h (AID 1152);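 also: E. coli MC1000 strain DRC41 lacking acrAB efflux pump and sulA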; conditions: E. coli DRC41 (acrAB sulA), higher = more signal, called active from +8 up or from −8 down
[2] = small-molecule binders of probe aLefty1, primary screen, biochemical, small-molecule microarray, 635/667 nm fluorescence (AID 1153); conditions: higher = more signal;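 also: score merges spot fluorescence with signal-to-noise ratio from the scanned slide images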
[3] = PSAC antagonists in infected red cells, primary screen, cell-based, P. falciparum Indochina, OD700, 1 h (AID 1154); conditions: P. falciparum Indochina infected RBC osmotic lysis, higher = more signal, called active from +8 up or from −8 down
[4] = PSAC antagonists in infected red cells, primary screen, cell-based, P. falciparum Indochina, OD700, 2 h (AID 1155);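 also: lysis reports solute entry through the parasite surface anion channel PSAC; channel blockers reduce lysis of infected cells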; conditions: P. falciparum Indochina infected erythrocytes, osmotic lysis OD700; higher = more signal, called active from +8 up or from −8 down
[5] = osmotic lysis modulators in infected erythrocytes, primary screen, PSAC antagonist project, cell-based, P. falciparum Indochina, OD700, 3 h (AID 1156); conditions: higher = more signal, called active from +8 up or from −8 down
[6] = PSAC antagonists in infected red cells, primary screen, cell-based, P. falciparum Indochina, OD700, 18 h (AID 1157); conditions: P. falciparum Indochina infected erythrocytes, osmotic lysis OD700, 18 h; higher = more signal, called active from +8 up or from −8 down
[7] = modulators of S6 phosphorylation in cells, primary screen, cell-based, A549, cytoblot, luminescence, serum-stimulated (AID 1158); conditions: A549 phospho-S6 cytoblot, 5 h, higher = more signal;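 also: serum-stimulated A549 lung adenocarcinoma cells; signal is phosphorylated S6 detected by cytoblot immunostaining with HRP secondary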
[8] = target: NADPH oxidase 2 (Homo sapiens) (UniProt P04839); test: NOX2-dependent H2O2 signal modulators, primary screen, NOX inhibitor project, cell-based, HEK293-NOX2, PMA-stimulated, Amplex Red fluorescence (AID 1159); conditions: 45 min, higher = more signal, called active from +8 up or from −8 down; also: test concentration not given here
Chain of NADPH oxidase 2 (Homo sapiens) (P04839 whole entry, looked up): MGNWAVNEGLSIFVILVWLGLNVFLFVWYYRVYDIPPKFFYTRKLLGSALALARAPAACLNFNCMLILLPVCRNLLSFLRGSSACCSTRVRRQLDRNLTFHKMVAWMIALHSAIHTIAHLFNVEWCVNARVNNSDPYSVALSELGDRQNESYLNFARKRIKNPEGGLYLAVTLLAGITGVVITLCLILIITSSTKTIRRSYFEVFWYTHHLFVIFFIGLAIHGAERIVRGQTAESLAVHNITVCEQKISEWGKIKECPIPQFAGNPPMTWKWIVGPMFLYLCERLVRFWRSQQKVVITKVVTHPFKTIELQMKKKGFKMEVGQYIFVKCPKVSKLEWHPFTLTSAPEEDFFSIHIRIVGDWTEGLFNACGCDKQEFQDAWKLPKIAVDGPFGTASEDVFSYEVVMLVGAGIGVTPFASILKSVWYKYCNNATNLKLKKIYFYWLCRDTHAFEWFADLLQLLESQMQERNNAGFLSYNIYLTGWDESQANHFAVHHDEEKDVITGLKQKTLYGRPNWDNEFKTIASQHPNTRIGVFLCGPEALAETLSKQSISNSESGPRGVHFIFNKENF

[9] = target: NADPH oxidase 4 (Homo sapiens) (UniProt Q9NPH5); test: NOX4-dependent H2O2 signal modulators, primary screen, NOX inhibitor project, cell-based, HEK293-NOX4, tetracycline-induced, Amplex Red fluorescence (AID 1160); conditions: 45 min, higher = more signal, called active from +8 up or from −8 down
Chain of NADPH oxidase 4 (Homo sapiens) (Q9NPH5 whole entry, looked up): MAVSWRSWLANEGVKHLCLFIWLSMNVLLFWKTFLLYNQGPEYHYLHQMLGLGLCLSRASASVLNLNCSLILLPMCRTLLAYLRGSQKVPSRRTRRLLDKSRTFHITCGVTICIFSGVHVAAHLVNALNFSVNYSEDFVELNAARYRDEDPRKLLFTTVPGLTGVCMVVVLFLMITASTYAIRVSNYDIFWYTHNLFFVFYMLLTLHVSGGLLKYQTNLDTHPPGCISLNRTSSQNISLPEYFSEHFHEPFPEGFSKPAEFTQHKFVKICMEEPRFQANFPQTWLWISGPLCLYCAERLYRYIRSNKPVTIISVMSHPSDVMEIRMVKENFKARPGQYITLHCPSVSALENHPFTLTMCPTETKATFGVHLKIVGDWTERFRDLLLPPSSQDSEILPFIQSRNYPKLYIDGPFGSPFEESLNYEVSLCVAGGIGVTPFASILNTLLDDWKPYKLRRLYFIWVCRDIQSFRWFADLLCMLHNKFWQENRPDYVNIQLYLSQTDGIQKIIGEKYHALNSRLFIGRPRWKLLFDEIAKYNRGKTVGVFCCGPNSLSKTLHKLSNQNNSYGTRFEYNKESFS

[10] = target: NADPH oxidase 5 (Homo sapiens) (UniProt Q96PH1); test: NOX5-dependent H2O2 signal modulators, primary screen, NOX inhibitor project, cell-based, HEK293-NOX5, Amplex Red fluorescence (AID 1161); conditions: HEK293-NOX5, ionomycin, 45 min, higher = more signal
Chain of NADPH oxidase 5 (Homo sapiens) (Q96PH1 whole entry, looked up): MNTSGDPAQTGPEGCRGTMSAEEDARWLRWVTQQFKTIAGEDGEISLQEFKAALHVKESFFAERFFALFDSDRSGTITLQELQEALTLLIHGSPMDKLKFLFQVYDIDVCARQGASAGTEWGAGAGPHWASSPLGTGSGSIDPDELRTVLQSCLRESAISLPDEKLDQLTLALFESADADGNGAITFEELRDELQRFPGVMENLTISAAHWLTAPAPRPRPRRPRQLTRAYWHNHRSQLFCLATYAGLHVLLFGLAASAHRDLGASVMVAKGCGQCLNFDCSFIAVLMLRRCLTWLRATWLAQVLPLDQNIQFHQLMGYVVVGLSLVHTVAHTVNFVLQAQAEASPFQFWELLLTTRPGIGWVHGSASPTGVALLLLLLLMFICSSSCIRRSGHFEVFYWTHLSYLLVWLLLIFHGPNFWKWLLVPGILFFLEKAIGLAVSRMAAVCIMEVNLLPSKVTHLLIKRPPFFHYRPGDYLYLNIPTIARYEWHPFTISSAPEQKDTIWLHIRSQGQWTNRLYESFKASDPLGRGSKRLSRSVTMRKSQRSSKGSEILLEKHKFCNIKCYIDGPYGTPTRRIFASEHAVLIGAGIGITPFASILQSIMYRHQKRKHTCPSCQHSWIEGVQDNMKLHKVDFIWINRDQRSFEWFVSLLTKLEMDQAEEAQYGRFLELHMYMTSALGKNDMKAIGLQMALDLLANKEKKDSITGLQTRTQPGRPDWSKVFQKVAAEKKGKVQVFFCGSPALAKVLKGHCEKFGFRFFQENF

## COc1cccc([C@H]2Oc3ccc(OC)cc3C(=NOC[C@@H](O)COCc3ccco3)[C@@H]2O)c1
[1]
  z-score: -0.964 (inactive)
[2]
  composite z-score: -0.43
[3]
  z-score: 0.55 (inactive)
[4]
  z-score: -2.05 (inactive)
[5]
  z-score: 0.135 (inactive)
[6]
  z-score: -2.01 (inactive)
[7]
  z-score: 1.04
[8]
  z-score: -0.262 (inactive)
[9]
  z-score: 0.378 (inactive)
[10]
  z-score: -0.104

## C[C@H]1COC(=O)[C@@H]2CCCN2C(=O)[C@@H](C)COC(=O)[C@H](Cc2ccccc2)NC1=O
[1]
  z-score: -0.0891 (inactive)
[2]
  composite z-score: -0.394
[3]
  z-score: 0.115 (inactive)
[4]
  z-score: -0.29 (inactive)
[5]
  z-score: 0.968 (inactive)
[6]
  z-score: 0.22 (inactive)
[7]
  z-score: 0.413
[8]
  z-score: -0.45 (inactive)
[9]
  z-score: -0.114 (inactive)
[10]
  z-score: -0.272

## C[C@H](ON=C1[C@H]2CCn3c(=O)n(-c4ccccc4)c(=O)n3[C@H]2[C@H](O)[C@@H]2O[C@H]12)c1cn([C@H](CO)Cc2ccccc2)nn1
[1]
  z-score: 0.699 (inactive)
[2]
  composite z-score: 0.0502
[3]
  z-score: 0.463 (inactive)
[4]
  z-score: -0.426 (inactive)
[5]
  z-score: -0.089 (inactive)
[6]
  z-score: -0.0498 (inactive)
[7]
  z-score: -0.52
[8]
  z-score: -0.094 (inactive)
[9]
  z-score: 0.535 (inactive)
[10]
  z-score: 0.346

## C#CCCCON=C1C[C@@H](O)[C@@H](O)[C@@H]2[C@@H]3C(=O)N(C(C)(C)C)C(=O)[C@@H]3CC[C@@H]12
[1]
  z-score: -0.441 (inactive)
[2]
  composite z-score: 0.308
[3]
  z-score: 3.54 (inactive)
[4]
  z-score: 1.28 (inactive)
[5]
  z-score: 0.158 (inactive)
[6]
  z-score: 0.305 (inactive)
[7]
  z-score: 0.929
[8]
  z-score: 0.934 (inactive)
[9]
  z-score: 1.27 (inactive)
[10]
  z-score: -0.106

## CC1O[C@H]2C3=C(C(=O)[C@@H]4O[C@@H]4[C@H]3O)[C@@H]1C1[C@@H](C)OC=C3[C@H](O)C4O[C@@H]4C(=NOCc4ccccc4)[C@]312 (stereo not given in full)
[1]
  z-score: -0.259 (inactive)
[2]
  composite z-score: -0.184
[3]
  z-score: 1.3 (inactive)
[4]
  z-score: 0.184 (inactive)
[5]
  z-score: 0.0322 (inactive)
[6]
  z-score: 0.0995 (inactive)
[7]
  z-score: -0.871
[8]
  z-score: 0.32 (inactive)
[9]
  z-score: 0.584 (inactive)
[10]
  z-score: 0.445

## CCN1C(=O)[C@H]2[C@H]3[C@H](O)[C@H](O)CC(=O)[C@H]3CC[C@H]2C1=O
[1]
  z-score: 0.115 (inactive)
[2]
  composite z-score: -0.0603
[3]
  z-score: -0.0957 (inactive)
[4]
  z-score: 0.143 (inactive)
[5]
  z-score: -0.669 (inactive)
[6]
  z-score: 0.0097 (inactive)
[7]
  z-score: -0.276
[8]
  z-score: -0.676 (inactive)
[9]
  z-score: 0.471 (inactive)
[10]
  z-score: -0.156

## CC(C)CON=C1C[C@@H](O)[C@@H](O)[C@@H]2[C@@H]3C(=O)N(C(C)(C)C)C(=O)[C@@H]3CC[C@H]12
[1]
  z-score: 0.288 (inactive)
[2]
  composite z-score: -0.0162
[3]
  z-score: 0.221 (inactive)
[4]
  z-score: -0.239 (inactive)
[5]
  z-score: -0.814 (inactive)
[6]
  z-score: -0.089 (inactive)
[7]
  z-score: -0.382
[8]
  z-score: 1.47 (inactive)
[9]
  z-score: 0.594 (inactive)
[10]
  z-score: 0.325

## CC(C)CON=C1C[C@@H](O)[C@@H](O)[C@@H]2[C@@H]3C(=O)N(C[C@@H]4CCCO4)C(=O)[C@@H]3CC[C@@H]12
[1]
  z-score: 0.93 (inactive)
[2]
  composite z-score: -0.0501
[3]
  z-score: -0.441 (inactive)
[4]
  z-score: -0.379 (inactive)
[5]
  z-score: -0.611 (inactive)
[6]
  z-score: -0.21 (inactive)
[7]
  z-score: 0.324
[8]
  z-score: 0.957 (inactive)
[9]
  z-score: 0.816 (inactive)
[10]
  z-score: -0.0365

## COc1ccc(C#C[C@@H]2C=C[C@H](OC(C)=O)[C@@H](COC(C)=O)O2)cc1
[1]
  z-score: 0.381 (inactive)
[2]
  composite z-score: -0.193
[3]
  z-score: 1.96 (inactive)
[4]
  z-score: 0.141 (inactive)
[5]
  z-score: -0.544 (inactive)
[6]
  z-score: -0.0979 (inactive)
[7]
  z-score: -0.394
[8]
  z-score: 1.38 (inactive)
[9]
  z-score: 0.59 (inactive)
[10]
  z-score: 0.89

## O=C1C=C[C@@H](O)[C@@H]2[C@@H]3C(=O)N(c4ccc(F)cc4F)C(=O)[C@@H]3CC[C@@H]12
[1]
  z-score: 0.262 (inactive)
[2]
  composite z-score: -0.0559
[3]
  z-score: 0.337 (inactive)
[4]
  z-score: -1.44 (inactive)
[5]
  z-score: -0.562 (inactive)
[6]
  z-score: -1.9 (inactive)
[7]
  z-score: 1.44
[8]
  z-score: -0.632 (inactive)
[9]
  z-score: 0.267 (inactive)
[10]
  z-score: 0.713

## COC(=O)CC=C[C@@H](C)[C@@H](C=NOC[C@H]1O[C@H](c2ccccc2)C=C[C@@H]1Oc1ccc(OC)cc1)OC
[1]
  z-score: -0.425 (inactive)
[2]
  composite z-score: -0.148
[3]
  z-score: 4.7 (inactive)
[4]
  z-score: 1.15 (inactive)
[5]
  z-score: -0.469 (inactive)
[6]
  z-score: 0.393 (inactive)
[7]
  z-score: -0.516
[8]
  z-score: -0.323 (inactive)
[9]
  z-score: 0.338 (inactive)
[10]
  z-score: -0.549

## CC(CCN1CCc2nc(-c3ccccc3)c(-c3ccccc3)cc2C1)=NOC[C@@H](O)COCc1ccco1
[1]
  z-score: 1.17 (inactive)
[2]
  composite z-score: -0.101
[3]
  z-score: 3.04 (inactive)
[4]
  z-score: 0.369 (inactive)
[5]
  z-score: 0.686 (inactive)
[6]
  z-score: 0.195 (inactive)
[7]
  z-score: 0.615
[8]
  z-score: -0.636 (inactive)
[9]
  z-score: -0.00269 (inactive)
[10]
  z-score: -0.624

## CCOC(=O)[C@H](Cc1ccccc1)NC(=O)CCC1CC(OC(=O)NCCc2ccc(F)cc2)CC2(CCCC(COC(=O)NCCOC)O2)O1 (stereo not given in full)
[1]
  z-score: 0.602 (inactive)
[2]
  composite z-score: -0.0468
[3]
  z-score: 19.4 (active)
[4]
  z-score: 4.99 (inactive)
[5]
  z-score: 0.486 (inactive)
[6]
  z-score: 0.737 (inactive)
[7]
  z-score: 0.011
[8]
  z-score: 0.188 (inactive)
[9]
  z-score: 0.251 (inactive)
[10]
  z-score: 0.0245
